What all share (test): universal protein binding microarray (PBM); transcription factors of Arabidopsis thaliana; high values mean tight binding
One assay addresses T1, GST-ANAC092(1-176) (Arabidopsis thaliana, UniProt Q9FKA0 1-176).
T1 sequence: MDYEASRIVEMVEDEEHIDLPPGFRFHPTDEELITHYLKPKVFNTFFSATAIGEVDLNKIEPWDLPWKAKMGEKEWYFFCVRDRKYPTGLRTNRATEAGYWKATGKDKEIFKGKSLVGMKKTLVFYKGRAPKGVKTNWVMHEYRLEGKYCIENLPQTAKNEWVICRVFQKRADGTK
Conditions: protein: recombinant; tags: GST; chain copies: 2; dsDNA, one strand shown. The gist of the method: (§1)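 Protein amounts were determined by A280 or anti-GST western blot after glutathione–Sepharose 4B purification of GST-tagged proteins induced in cells, with zinc acetate included for zinc-finger proteins. Duplicate runs at 200 to 500 nM final were done on custom all-10-mer Agilent 4 × 180K arrays made double-stranded by primer extension. The normalised enrichment score (E-score) over gapped and ungapped 8-mers is the measure of binding.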

A further assay deals with T2, GST-ANAC019 NAC domain (Arabidopsis thaliana, UniProt Q9C932 14-162).
T2 sequence: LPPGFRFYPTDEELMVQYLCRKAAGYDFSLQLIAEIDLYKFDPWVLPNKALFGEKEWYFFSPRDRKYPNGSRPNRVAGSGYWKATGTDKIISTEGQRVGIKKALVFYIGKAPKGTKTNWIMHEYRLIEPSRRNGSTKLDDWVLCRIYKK
Conditions: protein: recombinant; tags: GST; chain copies: 2; dsDNA, one strand shown. The gist of the method: as §1

For another assay, the target named is T3, GST-ANAC055(1-171) (Arabidopsis thaliana, UniProt Q9LDY8 1-171).
T3 sequence: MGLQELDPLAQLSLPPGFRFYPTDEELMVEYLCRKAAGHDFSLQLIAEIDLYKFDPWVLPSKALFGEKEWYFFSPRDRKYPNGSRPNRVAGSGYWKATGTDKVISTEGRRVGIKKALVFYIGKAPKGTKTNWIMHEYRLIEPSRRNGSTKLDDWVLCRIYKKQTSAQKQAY
To be noted: protein: recombinant; tags: GST; chain copies: 2; dsDNA, one strand shown. The gist of the method: as §1

The next assay has as its target T4, GST-ATAF1 NAC domain (Arabidopsis thaliana, UniProt Q39013 7-158).
T4 sequence: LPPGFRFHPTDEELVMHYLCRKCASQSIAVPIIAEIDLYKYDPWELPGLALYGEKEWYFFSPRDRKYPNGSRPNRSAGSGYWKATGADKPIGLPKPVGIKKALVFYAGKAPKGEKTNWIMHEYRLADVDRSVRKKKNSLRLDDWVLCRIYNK
Conditions: protein: recombinant; tags: GST; chain copies: 2; dsDNA, one strand shown. The gist of the method:
as §1

Assay [1] has as its target T5, GST-ANAC092(1-285) full length (Arabidopsis thaliana, UniProt Q9FKA0 1-285).
T5 sequence: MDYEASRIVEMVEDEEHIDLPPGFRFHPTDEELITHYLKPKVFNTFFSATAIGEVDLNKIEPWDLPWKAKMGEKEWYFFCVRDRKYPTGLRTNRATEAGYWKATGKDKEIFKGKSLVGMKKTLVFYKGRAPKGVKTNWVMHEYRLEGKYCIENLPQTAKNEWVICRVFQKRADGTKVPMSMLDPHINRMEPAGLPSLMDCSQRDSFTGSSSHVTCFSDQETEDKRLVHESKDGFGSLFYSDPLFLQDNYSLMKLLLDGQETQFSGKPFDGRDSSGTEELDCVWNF
Conditions: protein: recombinant; tags: GST; chain copies: 2; dsDNA, one strand shown. The gist of the method: as §1

Another assay concerns the target T6, GST-NAP(1-166) (Arabidopsis thaliana, UniProt O49255 1-166).
T6 sequence: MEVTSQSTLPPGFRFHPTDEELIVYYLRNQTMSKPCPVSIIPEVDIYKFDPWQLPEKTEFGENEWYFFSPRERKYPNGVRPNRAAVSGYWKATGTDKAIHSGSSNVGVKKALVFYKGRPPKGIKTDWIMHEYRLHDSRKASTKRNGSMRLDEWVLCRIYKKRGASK
Conditions: protein: recombinant; tags: GST; chain copies: 2; dsDNA, one strand shown. The gist of the method:
as §1

For a further assay, the target named is T7, GST-NST2(1-184) (Arabidopsis thaliana, UniProt Q9M274 1-184).
T7 sequence: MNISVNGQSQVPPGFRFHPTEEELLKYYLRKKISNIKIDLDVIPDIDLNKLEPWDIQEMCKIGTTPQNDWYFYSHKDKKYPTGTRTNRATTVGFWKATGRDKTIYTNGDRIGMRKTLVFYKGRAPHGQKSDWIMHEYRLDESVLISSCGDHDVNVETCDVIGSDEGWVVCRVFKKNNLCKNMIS
Conditions: protein: recombinant; tags: GST; chain copies: 2; dsDNA, one strand shown. The method in brief:
as §1

A further assay has as its target T8, GST-SND1(1-203) (Arabidopsis thaliana, UniProt Q9LPI7 1-203).
T8 sequence: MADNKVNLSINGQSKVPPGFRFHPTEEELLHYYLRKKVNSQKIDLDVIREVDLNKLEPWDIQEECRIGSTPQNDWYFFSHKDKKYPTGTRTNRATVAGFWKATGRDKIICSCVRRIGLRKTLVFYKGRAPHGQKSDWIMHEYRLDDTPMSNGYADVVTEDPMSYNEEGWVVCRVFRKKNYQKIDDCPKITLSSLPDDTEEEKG
To be noted: protein: recombinant; tags: GST; chain copies: 2; dsDNA, one strand shown. The method in brief:
as §1

For another assay, the target named is T9, GST-VND3 NAC domain (Arabidopsis thaliana, UniProt Q9FH59 12-162).
T9 sequence: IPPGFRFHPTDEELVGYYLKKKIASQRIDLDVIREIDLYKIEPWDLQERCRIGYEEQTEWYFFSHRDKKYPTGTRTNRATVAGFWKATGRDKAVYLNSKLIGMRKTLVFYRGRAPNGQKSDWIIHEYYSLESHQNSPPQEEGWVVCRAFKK
Conditions: protein: recombinant; tags: GST; chain copies: 2; dsDNA, one strand shown. The method in brief: as §1

The target in the next assay is T10, GST-VND7 NAC domain (Arabidopsis thaliana, UniProt Q9C8W9 9-158).
T10 sequence: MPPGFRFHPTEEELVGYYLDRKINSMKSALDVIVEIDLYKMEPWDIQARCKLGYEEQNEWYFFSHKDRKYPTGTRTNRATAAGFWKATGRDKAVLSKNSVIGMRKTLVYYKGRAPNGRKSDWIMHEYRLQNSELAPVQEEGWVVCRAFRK
To be noted: protein: recombinant; tags: GST; chain copies: 2; dsDNA, one strand shown. The gist of the method:
as §1

The target of another assay is GST-WRKY1(266-371) (Arabidopsis thaliana, UniProt Q9SI37 266-371). Conditions: protein: recombinant; tags: GST; dsDNA, one strand shown. The method in brief: as §1
Sequence of GST-WRKY1(266-371) (Q9SI37 266-371): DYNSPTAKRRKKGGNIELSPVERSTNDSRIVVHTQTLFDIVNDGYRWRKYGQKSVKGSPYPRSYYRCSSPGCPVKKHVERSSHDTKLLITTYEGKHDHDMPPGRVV
A further assay addresses GST-NTL6(1-168) (Arabidopsis thaliana, UniProt Q9SCK6 1-168). To be noted: protein: recombinant; tags: GST; chain copies: 2; dsDNA, one strand shown. The gist of the method:
as §1

The next assay concerns the target T11, GST-NTL8 NAC domain (Arabidopsis thaliana, UniProt Q9XIN7 14-156).
T11 sequence: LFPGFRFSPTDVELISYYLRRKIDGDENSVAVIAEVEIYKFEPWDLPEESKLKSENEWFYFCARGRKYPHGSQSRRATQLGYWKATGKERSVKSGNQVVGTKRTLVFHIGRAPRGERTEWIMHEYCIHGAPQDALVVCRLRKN
Conditions: protein: recombinant; tags: GST; chain copies: 2; dsDNA, one strand shown. The gist of the method: as §1

Sequence of GST-NTL6(1-168) (Q9SCK6 1-168): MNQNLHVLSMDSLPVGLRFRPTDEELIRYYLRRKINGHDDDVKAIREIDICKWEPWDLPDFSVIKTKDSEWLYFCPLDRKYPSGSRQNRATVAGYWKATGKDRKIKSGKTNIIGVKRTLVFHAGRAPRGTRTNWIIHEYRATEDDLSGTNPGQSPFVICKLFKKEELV

Take GCGTGTCA: the binding signal with GST-ANAC092(1-176) is 0.331 E-score; in the assay with GST-ANAC019 NAC domain, 0.231 E-score; with GST-ANAC055(1-171), 0.195 E-score; with GST-ATAF1 NAC domain, 0.193 E-score; in assay [1], 0.408 E-score; in the assay with GST-NAP(1-166) it was 0.186 E-score. Besides, the binding signal was found to be 0.0663 E-score with GST-NST2(1-184); 0.0867 E-score in the assay with GST-SND1(1-203); 0.0583 E-score in the assay with GST-VND3 NAC domain; 0.189 E-score in the assay with GST-VND7 NAC domain; 0.0865 E-score with GST-WRKY1(266-371).

For the sequence TACGTCAA, the binding signal with GST-ANAC092(1-176) was 0.363 E-score; in the assay with GST-ANAC019 NAC domain it was 0.216 E-score; with GST-ANAC055(1-171), 0.194 E-score; with GST-ATAF1 NAC domain, 0.291 E-score; in assay [1], 0.417 E-score; with GST-NAP(1-166) it was 0.241 E-score. For the same sequence, the binding signal came out at 0.341 E-score with GST-NST2(1-184); 0.44 E-score with GST-SND1(1-203); 0.23 E-score in the assay with GST-VND3 NAC domain; 0.205 E-score with GST-VND7 NAC domain; 0.402 E-score with GST-WRKY1(266-371).

In the case of GTACGTCA, the binding signal in the assay with GST-ANAC092(1-176) amounted to 0.441 E-score; in the assay with GST-NTL6(1-168), 0.0743 E-score; with GST-ANAC019 NAC domain, 0.413 E-score; with GST-ANAC055(1-171) it was 0.295 E-score; with GST-ATAF1 NAC domain, 0.366 E-score; in assay [1], 0.45 E-score. Besides, the binding signal was determined as 0.363 E-score with GST-NAP(1-166); 0.244 E-score in the assay with GST-NST2(1-184); 0.149 E-score with GST-NTL8 NAC domain; 0.422 E-score with GST-SND1(1-203); 0.38 E-score in the assay with GST-VND3 NAC domain; 0.373 E-score with GST-VND7 NAC domain. Moreover, the binding signal with GST-WRKY1(266-371) amounted to 0.228 E-score.

For CGTATACG, the binding signal with GST-ANAC092(1-176) is 0.195 E-score; with GST-ANAC019 NAC domain, 0.354 E-score; with GST-ANAC055(1-171) it was 0.363 E-score; with GST-ATAF1 NAC domain, 0.407 E-score; in [1], 0.283 E-score; with GST-NAP(1-166) it was 0.397 E-score. The binding signal with GST-NST2(1-184) amounted to 0.0918 E-score; with GST-SND1(1-203) it was 0.0859 E-score; with GST-VND3 NAC domain, 0.321 E-score; in the assay with GST-VND7 NAC domain it was 0.395 E-score; with GST-WRKY1(266-371), 0.0731 E-score.

Take AAGTCTAC: the binding signal with GST-ANAC092(1-176) was determined as 0.0876 E-score; with GST-NTL6(1-168) it was 0.202 E-score; in the assay with GST-ANAC055(1-171), 0.158 E-score; in the assay with GST-ATAF1 NAC domain, 0.0826 E-score; with GST-NST2(1-184) it was 0.103 E-score; in the assay with GST-SND1(1-203) it was 0.0865 E-score. Further, the binding signal with GST-VND3 NAC domain is 0.0561 E-score; with GST-VND7 NAC domain it was 0.0651 E-score; with GST-WRKY1(266-371), 0.412 E-score.

As for GTACGGCA, the binding signal came to 0.395 E-score with GST-ANAC092(1-176); 0.451 E-score with GST-ANAC019 NAC domain; 0.362 E-score with GST-ANAC055(1-171); 0.385 E-score with GST-ATAF1 NAC domain; 0.439 E-score in assay [1]; 0.342 E-score with GST-NAP(1-166). Moreover, the binding signal is 0.178 E-score with GST-NST2(1-184); 0.236 E-score with GST-SND1(1-203); 0.424 E-score with GST-VND3 NAC domain; 0.425 E-score with GST-VND7 NAC domain; 0.0953 E-score in the assay with GST-WRKY1(266-371).

Turning to CGTGGTCA, the binding signal stood at 0.128 E-score with GST-ANAC092(1-176); 0.189 E-score with GST-ANAC019 NAC domain; 0.0851 E-score with GST-ANAC055(1-171); 0.0537 E-score in the assay with GST-ATAF1 NAC domain; 0.195 E-score in assay [1]; 0.0883 E-score with GST-SND1(1-203). Besides, the values for the binding signal with GST-VND3 NAC domain, with GST-VND7 NAC domain and in the assay with GST-WRKY1(266-371) were 0.164 E-score, 0.128 E-score and 0.431 E-score, respectively.
